# “And” between values parts separate entries of the source, which are not always exact repeats. Equal entries are not always repeated. Results filed as inconclusive are left out. The source made the active and inactive calls. Rule for the calls: active = hit-call score of the fitted dose curve at least 0.9, where 1 is the maximum; inconclusive = response in the unintended direction; inactive = score below 0.9.
# What was measured:
# [1] = molecular target: Nuclear receptor subfamily 1 group I member 2 (Homo sapiens) (UniProt O75469); assay: NVS_NR_hPXR: NovaScreen (NVS) Nuclear Receptor Binding Assay for human Pregnane X Receptor (PXR) (AID 2283365);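 note: a drop in FRET signal versus DMSO baseline means the compound binds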
# Sequence of Nuclear receptor subfamily 1 group I member 2 (Homo sapiens) (O75469 whole entry, looked up): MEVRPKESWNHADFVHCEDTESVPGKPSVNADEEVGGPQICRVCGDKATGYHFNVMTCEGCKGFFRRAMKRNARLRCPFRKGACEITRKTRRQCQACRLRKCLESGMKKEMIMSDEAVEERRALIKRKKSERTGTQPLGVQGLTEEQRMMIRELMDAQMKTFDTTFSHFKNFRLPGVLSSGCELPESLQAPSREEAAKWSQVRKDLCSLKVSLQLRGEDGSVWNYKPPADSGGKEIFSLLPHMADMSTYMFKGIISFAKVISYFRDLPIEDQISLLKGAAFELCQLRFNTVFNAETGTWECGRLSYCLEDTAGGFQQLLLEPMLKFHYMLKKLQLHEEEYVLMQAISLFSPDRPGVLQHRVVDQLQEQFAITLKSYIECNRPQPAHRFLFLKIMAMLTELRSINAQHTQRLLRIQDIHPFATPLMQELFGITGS
# Summary of the method: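 Binding was measured by time-resolved fluorescence resonance energy transfer after a 2 h exposure of extracted human PXR protein without cells. Compounds were first tested at 25 uM in duplicate, with concentration series for actives; DMSO defined baseline.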
# [2] = molecular target: human Peroxisome Proliferator-activated Receptor alpha (PPARa), PPARA (gene 5465) (UniProt Q07869); assay: NVS_NR_hPPARa: NovaScreen (NVS) Nuclear Receptor Binding Assay for human Peroxisome Proliferator-activated Receptor alpha (PPARa) (AID 2283359);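 note: activity means loss of TR-FRET signal versus DMSO baseline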
# Sequence of human Peroxisome Proliferator-activated Receptor alpha (PPARa), PPARA (gene 5465) (Q07869 whole entry, looked up): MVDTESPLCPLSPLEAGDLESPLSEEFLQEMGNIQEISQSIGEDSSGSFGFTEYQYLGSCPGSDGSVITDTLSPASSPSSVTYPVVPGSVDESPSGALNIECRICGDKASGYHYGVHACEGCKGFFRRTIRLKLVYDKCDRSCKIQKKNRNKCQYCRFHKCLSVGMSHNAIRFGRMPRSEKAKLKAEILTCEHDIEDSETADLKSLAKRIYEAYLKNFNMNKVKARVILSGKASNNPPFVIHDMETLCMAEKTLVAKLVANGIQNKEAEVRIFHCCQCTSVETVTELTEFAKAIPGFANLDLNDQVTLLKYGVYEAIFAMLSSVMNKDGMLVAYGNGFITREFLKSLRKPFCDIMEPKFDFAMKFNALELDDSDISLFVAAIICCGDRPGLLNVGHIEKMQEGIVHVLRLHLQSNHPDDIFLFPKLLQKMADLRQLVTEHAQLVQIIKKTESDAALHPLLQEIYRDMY
# Summary of the method: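 Chemicals were first screened in duplicate at 25 uM, and active ones were retested across concentration series. Binding was monitored by TR-FRET one hour after dosing, with decreased signal against DMSO counted as activity.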
# [3] = molecular target: Retinoic acid receptor alpha (Homo sapiens) (UniProt P10276); assay: NVS_NR_hRARa_Agonist: NovaScreen (NVS) Nuclear Receptor Binding Assay for human Retinoic Acid Alpha Receptor Agonism (RAR) (AID 2283361)
# Sequence of Retinoic acid receptor alpha (Homo sapiens) (P10276 whole entry, looked up): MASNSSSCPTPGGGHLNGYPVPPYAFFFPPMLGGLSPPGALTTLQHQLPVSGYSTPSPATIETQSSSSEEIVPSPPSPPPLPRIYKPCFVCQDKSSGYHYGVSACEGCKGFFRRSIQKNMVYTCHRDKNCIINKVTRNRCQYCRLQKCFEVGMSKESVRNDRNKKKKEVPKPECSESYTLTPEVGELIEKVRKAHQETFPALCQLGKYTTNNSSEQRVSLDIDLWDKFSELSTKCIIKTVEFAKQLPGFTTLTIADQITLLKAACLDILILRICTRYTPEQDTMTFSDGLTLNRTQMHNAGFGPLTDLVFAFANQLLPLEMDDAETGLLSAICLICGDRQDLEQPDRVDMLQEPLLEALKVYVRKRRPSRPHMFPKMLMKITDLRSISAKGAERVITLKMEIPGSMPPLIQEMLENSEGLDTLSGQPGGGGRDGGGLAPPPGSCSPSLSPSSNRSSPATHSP
# Summary of the method: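 Readout is time-resolved fluorescence resonance energy transfer after a 2 h exposure of cell-free extracted receptor protein. Initial testing used 25 uM in duplicate, with concentration-response follow-up for active chemicals.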
# [4] = molecular target: Peroxisome proliferator-activated receptor gamma (Homo sapiens) (UniProt P37231); assay: NVS_NR_hPPARg: NovaScreen (NVS) Nuclear Receptor Binding Assay for human Peroxisome Proliferator-activated Receptor gamma (PPARg) (AID 2283370)
# Sequence of Peroxisome proliferator-activated receptor gamma (Homo sapiens) (P37231 whole entry, looked up): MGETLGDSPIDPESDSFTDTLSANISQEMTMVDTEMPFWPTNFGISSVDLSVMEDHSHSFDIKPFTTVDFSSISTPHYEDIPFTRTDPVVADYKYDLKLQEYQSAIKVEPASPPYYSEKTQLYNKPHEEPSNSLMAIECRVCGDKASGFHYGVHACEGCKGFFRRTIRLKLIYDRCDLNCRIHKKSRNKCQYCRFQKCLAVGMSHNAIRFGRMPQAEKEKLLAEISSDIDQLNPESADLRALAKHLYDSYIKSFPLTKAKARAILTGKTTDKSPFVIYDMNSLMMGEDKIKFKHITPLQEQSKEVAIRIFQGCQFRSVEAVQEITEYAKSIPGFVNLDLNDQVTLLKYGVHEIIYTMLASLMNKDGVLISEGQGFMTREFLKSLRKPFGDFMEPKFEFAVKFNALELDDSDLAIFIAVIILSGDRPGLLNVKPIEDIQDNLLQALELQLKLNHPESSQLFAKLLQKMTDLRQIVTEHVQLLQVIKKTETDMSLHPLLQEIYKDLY
# Summary of the method: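 Fluorescence polarization measures competitive binding to extracted PPARg in a cell-free format. Reading is taken at 2 h; activity is signal loss relative to DMSO. Screening at 25 uM in duplicate preceded confirmatory dose series.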
# [5] = molecular target: human Thyroid Receptor Alpha (TRa), THRA (gene 7067) (UniProt P10827); assay: NVS_NR_hTRa_Antagonist: NovaScreen (NVS) Nuclear Receptor Binding Assay for human Thyroid Receptor Alpha Antagonism (TRa) (AID 2283362)
# Sequence of human Thyroid Receptor Alpha (TRa), THRA (gene 7067) (P10827 whole entry, looked up): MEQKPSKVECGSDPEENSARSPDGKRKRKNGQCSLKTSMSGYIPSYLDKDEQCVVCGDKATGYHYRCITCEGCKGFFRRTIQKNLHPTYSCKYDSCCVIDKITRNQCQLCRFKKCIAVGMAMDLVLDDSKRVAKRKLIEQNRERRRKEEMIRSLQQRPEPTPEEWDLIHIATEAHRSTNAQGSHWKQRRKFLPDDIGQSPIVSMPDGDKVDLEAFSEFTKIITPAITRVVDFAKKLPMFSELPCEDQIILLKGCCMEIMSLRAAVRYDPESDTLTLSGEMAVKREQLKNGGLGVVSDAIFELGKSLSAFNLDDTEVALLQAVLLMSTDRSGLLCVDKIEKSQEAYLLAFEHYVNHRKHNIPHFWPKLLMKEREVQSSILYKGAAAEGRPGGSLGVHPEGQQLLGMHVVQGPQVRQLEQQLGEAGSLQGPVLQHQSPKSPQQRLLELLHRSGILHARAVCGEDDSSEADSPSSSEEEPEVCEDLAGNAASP
# Summary of the method: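 Chemicals were first screened in duplicate at 25 uM, then actives were retested in concentration series. Binding to the extracted receptor was measured 1 h after dosing by AlphaLISA chemiluminescence, with decreased signal versus DMSO scored as activity.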
# [6] = tested on: guinea pig Dopamine Transporter (DAT), gene 100714898; assay: NVS_TR_gDAT: NovaScreen (NVS) Transporter Assay for guinea pig Dopamine Transporter (DAT) (AID 2283369);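 note: active compounds lower bound radioligand signal relative to DMSO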
# Summary of the method: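 Test chemicals were incubated 2 h with guinea pig striatal membranes and a radioligand; bound label was separated by filtration and counted. Screening ran at 25 uM, followed by concentration-response testing to a 50 uM maximum.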
# [7] = molecular target: human Dopamine Transporter (DAT), SLC6A3 (gene 6531) (UniProt Q01959); assay: NVS_TR_hDAT: NovaScreen (NVS) Transporter Assay for human Dopamine Transporter (DAT) (AID 2283374);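 note: activity means loss of bound radioligand signal relative to DMSO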
# Sequence of human Dopamine Transporter (DAT), SLC6A3 (gene 6531) (Q01959 whole entry, looked up): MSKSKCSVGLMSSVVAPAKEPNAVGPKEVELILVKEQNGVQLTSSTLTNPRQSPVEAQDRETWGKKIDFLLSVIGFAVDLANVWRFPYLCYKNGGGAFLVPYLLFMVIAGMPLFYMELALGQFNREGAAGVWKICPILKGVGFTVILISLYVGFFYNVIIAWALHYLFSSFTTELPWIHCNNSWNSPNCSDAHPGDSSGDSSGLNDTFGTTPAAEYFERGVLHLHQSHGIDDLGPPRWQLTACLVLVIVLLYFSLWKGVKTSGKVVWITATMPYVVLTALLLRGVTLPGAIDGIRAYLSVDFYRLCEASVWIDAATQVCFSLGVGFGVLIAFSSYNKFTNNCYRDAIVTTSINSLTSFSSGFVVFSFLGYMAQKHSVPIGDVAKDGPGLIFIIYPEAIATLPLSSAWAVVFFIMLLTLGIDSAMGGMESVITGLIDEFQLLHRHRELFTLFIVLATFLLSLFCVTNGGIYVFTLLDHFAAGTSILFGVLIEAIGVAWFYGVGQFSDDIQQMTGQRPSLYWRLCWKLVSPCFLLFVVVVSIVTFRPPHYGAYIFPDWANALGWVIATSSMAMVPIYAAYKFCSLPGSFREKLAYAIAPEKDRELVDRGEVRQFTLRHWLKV
# Summary of the method: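 Test chemicals were first screened in duplicate at 25 uM, with actives retested as concentration series. Displacement of a specific radioligand from cell-free human dopamine transporter was measured after 1 h by filtration and scintillation counting.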
# [8] = molecular target: rat Androgen Receptor (AR), Ar (gene 24208) (UniProt P15207); assay: NVS_NR_rAR: NovaScreen (NVS) Nuclear Receptor Binding Assay for rat Androgen Receptor (AR) (AID 2283366)
# Sequence of rat Androgen Receptor (AR), Ar (gene 24208) (P15207 whole entry, looked up): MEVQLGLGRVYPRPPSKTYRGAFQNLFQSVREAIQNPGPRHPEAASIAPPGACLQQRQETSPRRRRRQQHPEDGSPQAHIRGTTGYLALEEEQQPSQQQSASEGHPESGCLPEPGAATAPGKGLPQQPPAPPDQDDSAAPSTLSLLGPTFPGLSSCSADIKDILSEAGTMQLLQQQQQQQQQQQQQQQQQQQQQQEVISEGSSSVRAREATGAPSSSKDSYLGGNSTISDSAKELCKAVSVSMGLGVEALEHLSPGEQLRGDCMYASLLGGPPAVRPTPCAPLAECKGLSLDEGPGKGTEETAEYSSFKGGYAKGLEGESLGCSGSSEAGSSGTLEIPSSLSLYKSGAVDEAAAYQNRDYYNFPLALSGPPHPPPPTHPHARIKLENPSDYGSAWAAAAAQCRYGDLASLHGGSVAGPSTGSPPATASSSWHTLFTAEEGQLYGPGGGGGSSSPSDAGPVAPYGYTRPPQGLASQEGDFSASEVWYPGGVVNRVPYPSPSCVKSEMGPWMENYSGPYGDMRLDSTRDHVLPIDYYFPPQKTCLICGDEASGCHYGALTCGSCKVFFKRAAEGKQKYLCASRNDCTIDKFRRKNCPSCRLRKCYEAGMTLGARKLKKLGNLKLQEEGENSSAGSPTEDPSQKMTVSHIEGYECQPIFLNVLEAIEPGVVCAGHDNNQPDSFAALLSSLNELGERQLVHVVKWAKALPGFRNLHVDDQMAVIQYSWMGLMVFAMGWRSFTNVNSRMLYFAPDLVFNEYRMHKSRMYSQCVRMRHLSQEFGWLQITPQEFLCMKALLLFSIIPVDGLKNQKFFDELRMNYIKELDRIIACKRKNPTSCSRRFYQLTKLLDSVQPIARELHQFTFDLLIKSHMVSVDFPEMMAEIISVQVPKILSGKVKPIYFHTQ
# Summary of the method: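 Cell-free radioligand binding on extracts of prostate from testosterone-pretreated rats, read by filter-based scintillation counting 18 h after dosing. Loss of bound signal fitted positively versus DMSO; primary screen in duplicate at 25 uM, actives followed up in concentration series.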
smiles,measurement,setting,value
O=CCCl,outcome,[1],inactive
CCC[CH2][Sn]([Cl])([Cl])[CH2]CCC,AC50,[2],12 µM (active)
same,AC50,[3],38 µM (active)
same,AC50,[1],5.56 µM (active)
same,outcome,[4],inactive
CCCCCCCCCCCCOS(=O)(=O)O,AC50,[2],15.8 µM (active) and 8.71 µM (active)
same,AC50,[1],38.1 µM (active) and 17.4 µM (active)
Nc1ncn[nH]1,outcome,[5],inactive
same,outcome,[1],inactive
CC(C)(C)c1ccccc1O,outcome,[2],inactive
same,outcome,[6],inactive
same,outcome,[7],inactive
O=[N+]([O-])c1ccc(Cl)c([N+](=O)[O-])c1,outcome,[2],inactive
same,AC50,[8],3.07 µM (active)
same,outcome,[4],inactive
O=S1(=O)OC(c2cc(Br)c(O)c(Br)c2)(c2cc(Br)c(O)c(Br)c2)c2ccccc21,AC50,[5],4.18 µM (active)
same,AC50,[1],5.92 µM (active)
same,AC50,[8],3.11 µM (active)
same,AC50,[4],2.87 µM (active)
